PubChem BioAssay AID1481 (The Scripps Research Institute Molecular Screening Center, 2009)
Among all 220,000 compounds or so, about 920 (0.42%) were called active. No stated cut-off is given here; in the data, active means inhibition above about 15%; inactive means the rest. Shown is part of a subset that was picked to be rich in actives.

molecular target: Transitional endoplasmic reticulum ATPase (Homo sapiens) (UniProt P55072); assay: p97 ATP hydrolysis blockers – biochemical, primary screen (AID 1481); conditions: recombinant p97 ATPase, Kinase-Glo ATP luminescence, 3 h; at 8 µM; hits give high values;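 further: 0% = DMSO vehicle and 100% = wells lacking enzyme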
Sequence (P55072 whole entry, looked up): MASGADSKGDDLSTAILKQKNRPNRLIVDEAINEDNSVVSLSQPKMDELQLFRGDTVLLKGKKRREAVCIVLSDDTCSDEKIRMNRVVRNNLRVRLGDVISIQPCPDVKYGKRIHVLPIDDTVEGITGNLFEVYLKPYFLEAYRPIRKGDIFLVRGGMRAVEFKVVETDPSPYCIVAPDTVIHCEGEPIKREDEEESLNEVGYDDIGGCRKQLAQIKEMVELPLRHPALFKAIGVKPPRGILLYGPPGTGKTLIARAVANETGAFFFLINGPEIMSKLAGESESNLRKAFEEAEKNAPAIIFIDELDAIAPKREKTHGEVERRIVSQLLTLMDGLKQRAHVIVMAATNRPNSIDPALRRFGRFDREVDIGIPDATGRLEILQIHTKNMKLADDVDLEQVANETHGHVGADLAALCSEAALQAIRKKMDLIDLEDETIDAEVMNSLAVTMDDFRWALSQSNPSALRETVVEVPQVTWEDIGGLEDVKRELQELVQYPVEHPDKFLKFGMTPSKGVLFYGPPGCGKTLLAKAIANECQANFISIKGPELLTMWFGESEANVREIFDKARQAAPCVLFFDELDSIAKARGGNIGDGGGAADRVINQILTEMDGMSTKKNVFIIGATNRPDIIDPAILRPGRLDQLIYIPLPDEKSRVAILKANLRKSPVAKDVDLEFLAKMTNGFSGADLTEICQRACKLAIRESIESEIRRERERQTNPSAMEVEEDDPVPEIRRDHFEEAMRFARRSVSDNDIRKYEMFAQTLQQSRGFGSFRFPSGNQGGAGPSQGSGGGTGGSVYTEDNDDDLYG

inhibition, inactive:
O=C(CCl)N(Cc1cccc([N+](=O)[O-])c1)c1cccc(Cl)c1 -3.6%, COCCNc1nc2nonc2nc1N(C)Cc1ccc(C)cc1 -0.9%, Nn1c(SCC(=O)Nc2nccs2)nncc1=O 3.78%, C=CCNC(=S)NNC(=O)c1cc(Cl)ccc1OC 2.04%, Cc1cc(C)c2c(n1)nn1c(N3CCN(c4cccc(Cl)c4)CC3)cc(C)nc21 -0.34%, CCCCN1C(=O)/C(=C/C=C2/C=Cc3ccccc3N2CC)SC1=S 6.25%, O=C(/C=C/Nc1ccc(S(=O)(=O)Nc2cnc3ccccc3n2)cc1)c1cccnc1 1.02%, CN1CCN(/N=C2/C(=O)Nc3ccc([N+](=O)[O-])cc32)CC1 -0.51%, O=C(NCCCO)/C(=C\C=C\c1ccccc1)NC(=O)c1ccccc1Cl 6.57%, CCOC(=O)N1CCC(NC(=O)COc2cc(=O)n(C)c3ccccc23)CC1 -0.15%, COc1cccc(NC(=S)C(C#N)=C2N(C)c3ccccc3N2C)c1 4.23%, Cc1ccc2nc(-c3ccc(NC(=O)c4cccnc4)cc3)oc2c1 -7.59%, CC(C)/C=N/NC(=O)c1cc(Br)ccc1O -3.39%, N#Cc1c(-c2ccc(F)cc2)nc(-c2ccccc2)[nH]c1=O 1.67%, C=CCNCCCCOc1ccccc1 -1.97%, NC(N)=N/N=C/c1ccc(Cl)c([N+](=O)[O-])c1 4.25%, COc1cccc(NC(=S)NCc2ccco2)c1 3.44%, CC1CCC(NC(=O)C2c3ccccc3C(=O)N2Cc2ccc3c(c2)OCO3)CC1 (stereo not drawn) -6.03%, CCC(=O)OCCNc1nc(-c2ccccc2)nc2ccccc12 4.18%, O=C(c1ccc(OC2CCN(C(=O)c3cccnc3)CC2)cc1)N1CCCCCC1 -2.04%, O=C(Nc1ccc2c(c1)OCCO2)C(c1ccc(F)cc1)N1CCCCC1 (stereo not drawn) -0.16%, Cc1cc(C)c2cc(CN(Cc3cccs3)Cc3nnnn3CC3CCCO3)c(=O)[nH]c2c1 (stereo not drawn) -6.18%

inhibition, active:
CC(=O)N1CCc2cc(Br)cc(S(=O)(=O)CCC(=O)Nc3c(C)n(C)n(-c4ccccc4)c3=O)c21 16.1%, [O-][n+]1onc2c1CCc1[nH]c(-c3ccccc3)nc1-2 37.3%, NC(N)=N/N=C/c1ccc(OCc2ccc(Cl)cc2Cl)cc1 17.6%, CN(C)[C@@H]1C(=O)C(C(N)=O)=C(O)[C@@]2(O)C(=O)C3=C(O)c4c(O)ccc(Cl)c4[C@@H](O)[C@H]3C[C@@H]12 23.4%, CCOC(=O)N1CCC(c2cc(=O)n(-c3ccccc3)[nH]2)CC1 23%, NC(=O)c1ccc(NC(=O)COC(=O)c2c3c(nc4ccccc24)/C(=C\c2ccc4c(c2)OCO4)CCC3)cc1 21.3%
